Outcome and AC50 data for nine molecules are collected here from PubChem BioAssay (EPA / NIEHS).

As usually defined, the AC50 is the midpoint of the concentration-response curve, whichever way the signal moves.

Test [1] is described as follows: ATG_Sox_CIS: Attagene CIS-FACTORIAL HepG2 Assay for human SRY-box transcription factor (SOX) (AID 2282960). As to conditions: HepG2 Attagene cis-factorial SOX reporter, mRNA; actives raise or lower the signal. An outline of the steps: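 Fluorescence-labelled cDNA fragments from reporter transcripts, sized by CE, give the signal. Cells: HepG2, transiently transfected with cis-regulated reporter units. Exposure 24 h; DMSO negative control; bidirectional curve fitting.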

Test [2] concerns the target Transcription factor Sp1 (Homo sapiens) (UniProt P08047). The experiment in a line: ATG_Sp1_CIS: Attagene CIS-FACTORIAL HepG2 Assay for human Specificity Protein 1 (Sp1) (AID 2282961). As to conditions: HepG2 Sp1 cis-reporter transcription, actives raise or lower the signal. An outline of the steps:
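Chemicals are dosed onto HepG2 cells transfected with multiple cis-promoter reporter constructs, and after 24 h reporter RNA is reverse-transcribed, PCR-amplified and resolved by capillary electrophoresis for fluorescence quantitation; activity is scored up or down against DMSO.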

Test [3] in a line: ATG_SREBP_CIS: Attagene CIS-FACTORIAL HepG2 Assay for human Sterol Regulatory Element Binding (SREBP) (AID 2282962). As to conditions: HepG2 Attagene cis-factorial SREBP reporter, mRNA; actives raise or lower the signal. An outline of the steps:
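HepG2 cells transiently transfected with multiplexed cis-element reporter units report endogenous transcription factor activity. After 24 h of chemical exposure, reporter mRNA was quantified by RT-PCR, 6-FAM labelling, HpaI digestion and capillary electrophoresis; bidirectional fits used DMSO as baseline.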

A short description of test [4]: ATG_TA_CIS: Attagene CIS-FACTORIAL HepG2 Assay for human TA Basal Promoter (AID 2282964). As to conditions: HepG2 Attagene CIS-factorial TA basal promoter reporter; actives raise or lower the signal. An outline of the steps: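 Transfected HepG2, 24 h compound exposure; RNA → RT-PCR → FAM primer extension → HpaI cut → CE fluorescence. Gain/loss-of-signal fitted against DMSO negative control. Background-control readout.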

Test [5] can be described thus: ATG_TCF_b_cat_CIS: Attagene CIS-FACTORIAL HepG2 Assay for human T-Cell-Factor with beta-catenin (TCF/b-cat) (AID 2282965). As to conditions: HepG2 TCF/beta-catenin cis-reporter transcription, actives raise or lower the signal. In short, it runs like this:
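Cells of the HepG2 line carry transiently transfected reporter units whose promoters respond to endogenous factors. Twenty-four hours post-dosing, reporter mRNA induction is measured by fluorescent RT-PCR and capillary electrophoresis, with DMSO as baseline.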

Test [6] is described as follows: ATG_TAL_CIS: Attagene CIS-FACTORIAL HepG2 Assay for human TAL Basal Promoter (AID 2282966).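 Also: background control endpoint measuring basal TAL promoter reporter mRNA not a specific factor.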 As to conditions: HepG2 Attagene cis-factorial TAL promoter reporter; actives raise or lower the signal. An outline of the steps:
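In this cell-based multiplex, HepG2 liver cells bearing cis-promoter reporter constructs are dosed for 24 hours. Total RNA is reverse-transcribed and amplified, labelled fragments are sized by capillary electrophoresis, and signal changes are fitted bidirectionally versus DMSO.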

Test [7] in a line: ATG_TGFb_CIS: Attagene CIS-FACTORIAL HepG2 Assay for human Transforming Growth Factor (TGF) (AID 2282967). As to conditions: HepG2 Attagene CIS TGFb reporter, mRNA transcription; actives raise or lower the signal. An outline of the steps: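 Readout: fluorescently labeled reporter cDNA fragments resolved by capillary electrophoresis after RT-PCR. Transfected HepG2 cells dosed for 24 h; endogenous TF activity at TGFB1-linked cis element; gain or loss fitted relative to DMSO.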

Test [8] concerns the target Nuclear receptor subfamily 1 group I member 3 (Homo sapiens) (UniProt Q14994). The experiment in a line: ATG_CAR_TRANS: Attagene TRANS-FACTORIAL HepG2 Assay for human Constitutive Androstane Receptor (CAR) (AID 2282969; active = hit-call score of the fitted dose curve at least 0.9, where 1 is the maximum;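 also: activators raise reporter mRNA above DMSO so AC50 marks induction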). As to conditions: HepG2 Attagene TRANS-FACTORIAL CAR reporter. An outline of the steps: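 HepG2 cells transiently transfected with GAL4-UAS reporter units; TRANS format reads activity of exogenous chimeric NR-Gal4 protein. After 24 h dosing, reporter mRNA quantified by RT-PCR, 6-FAM labelling and capillary electrophoresis; gain of signal fitted against DMSO.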

Test [9] addresses X-box-binding protein 1 (Homo sapiens) (UniProt P17861). As to the kind of experiment: ATG_Xbp1_CIS: Attagene CIS-FACTORIAL HepG2 Assay for human X-box Binding Protein 1 (XBP1) (AID 2282972). As to conditions: HepG2 XBP1 cis-element reporter, Attagene multiplex; actives raise or lower the signal. In short, it runs like this:
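HepG2 cells transiently transfected with cis-regulated multiple reporter transcription units; endogenous transcription factor activity measured 24 hours after chemical dosing. Reporter mRNA quantified by RT-PCR, 6-FAM primer extension, HpaI digestion and capillary electrophoresis; bidirectional fitting versus DMSO.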

The nature of test [10]: ATG_GAL4_TRANS: Attagene TRANS-FACTORIAL HepG2 Assay for GAL4 (Internal Marker) (AID 2282976; active = hit-call score of the fitted dose curve at least 0.9, where 1 is the maximum). As to conditions: HepG2 Attagene TRANS GAL4 internal marker reporter. In short, it runs like this: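 RT-PCR/capillary electrophoresis readout of reporter mRNA. HepG2, transient MRTU transfection (GAL4-UAS reporters), 24 h compound exposure. Background-control endpoint, positive direction vs DMSO baseline.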

Test [11] addresses Oxysterols receptor LXR-alpha (Homo sapiens) (UniProt Q13133). The experiment in a line: ATG_LXRa_TRANS: Attagene TRANS-FACTORIAL HepG2 Assay for human Liver X Receptor alpha (LXRa) (AID 2282980; active = hit-call score of the fitted dose curve at least 0.9, where 1 is the maximum). As to conditions: HepG2 Attagene TRANS reporter, LXRa transactivation. In short, it runs like this: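 Read-out: reporter transcript levels by RT-PCR plus capillary electrophoresis, fluorescence intensity. Transiently transfected HepG2, exogenous NR-GAL4 chimera, GAL4-UAS reporters; 24 h compound exposure. Activity = increase over DMSO negative control.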

The target of test [12] is Oxysterols receptor LXR-beta (Homo sapiens) (UniProt P55055). As to the kind of experiment: ATG_LXRb_TRANS: Attagene TRANS-FACTORIAL HepG2 Assay for human Liver X Receptor beta (LXRb) (AID 2282981; active = hit-call score of the fitted dose curve at least 0.9, where 1 is the maximum). As to conditions: HepG2 Attagene TRANS GAL4-LXRb reporter, mRNA. In short, it runs like this:
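Gain-of-signal mRNA reporter endpoint, DMSO as negative control. Transiently transfected HepG2 cells carrying the NR-Gal4 chimera and GAL4-UAS reporter units were treated 24 h; transcripts quantified by RT-PCR and capillary electrophoresis fluorescence.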

The nature of test [13]: ATG_VDRE_CIS: Attagene CIS-FACTORIAL HepG2 Assay for human Vitamin D Receptor Element (VDRE) (AID 2282968). As to conditions: HepG2 VDRE cis-reporter transcription, actives raise or lower the signal. An outline of the steps: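 Cell-based multiplexed reporter format in human liver HepG2 cells, 24 h post-dose. Fluorescence from capillary electrophoresis of reporter cDNA gives the signal, with DMSO as negative control and baseline.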

The target in test [14] is Estrogen receptor (Homo sapiens) (UniProt P03372). As to the kind of experiment: ATG_ERa_TRANS: Attagene TRANS-FACTORIAL HepG2 Assay for human Estrogen Receptor alpha (ERa) (AID 2282970; active = hit-call score of the fitted dose curve at least 0.9, where 1 is the maximum). As to conditions: HepG2 Attagene TRANS ERa GAL4 reporter, mRNA. In short, it runs like this: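 After 24 h of compound treatment, RNA from HepG2 cells bearing transfected GAL4-UAS reporter constructs is converted to cDNA, amplified and fluorescently labelled. Capillary electrophoresis resolves the ERa-linked reporter; DMSO serves as negative control.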
Chain of Estrogen receptor (Homo sapiens) (P03372 whole entry, looked up, the tested form may be a part): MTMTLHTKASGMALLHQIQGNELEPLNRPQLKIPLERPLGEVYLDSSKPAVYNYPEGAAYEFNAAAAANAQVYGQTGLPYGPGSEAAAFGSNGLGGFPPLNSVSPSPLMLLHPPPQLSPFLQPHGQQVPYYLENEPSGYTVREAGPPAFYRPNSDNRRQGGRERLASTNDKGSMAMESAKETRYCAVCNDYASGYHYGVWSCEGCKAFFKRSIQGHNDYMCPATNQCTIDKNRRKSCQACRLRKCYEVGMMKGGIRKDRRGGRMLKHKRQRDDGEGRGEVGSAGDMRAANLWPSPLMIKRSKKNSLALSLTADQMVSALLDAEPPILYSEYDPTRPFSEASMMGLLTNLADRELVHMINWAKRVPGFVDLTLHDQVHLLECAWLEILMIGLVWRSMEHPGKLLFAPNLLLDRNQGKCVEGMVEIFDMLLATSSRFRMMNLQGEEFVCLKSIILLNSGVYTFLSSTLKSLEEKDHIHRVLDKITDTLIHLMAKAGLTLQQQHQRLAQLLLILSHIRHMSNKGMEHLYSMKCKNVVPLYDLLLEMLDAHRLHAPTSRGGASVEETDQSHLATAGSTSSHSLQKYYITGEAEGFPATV

Test [15] has as its target Androgen receptor (Homo sapiens) (UniProt P10275). As to the kind of experiment: ATG_AR_TRANS: Attagene TRANS-FACTORIAL HepG2 Assay for human Androgen Receptor (AR) (AID 2282973; active = hit-call score of the fitted dose curve at least 0.9, where 1 is the maximum). As to conditions: HepG2 Attagene TRANS-FACTORIAL AR reporter transcription. In short, it runs like this: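 Readout is reporter transcript abundance, quantified by fluorescent RT-PCR products separated on capillary electrophoresis. Human HepG2 liver cells carried transiently transfected NR-Gal4 chimera plus GAL4-UAS reporter constructs and were dosed for 24 h; activity scored upward versus DMSO.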

The nature of test [16]: ATG_M_19_TRANS: Attagene TRANS-FACTORIAL HepG2 Assay for M19 Transcription Factor (Internal Marker) (AID 2282974; active = hit-call score of the fitted dose curve at least 0.9, where 1 is the maximum). As to conditions: HepG2 Attagene TRANS-FACTORIAL M19 internal marker reporter. In short, it runs like this:
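Multiplexed TRANS format: HepG2 liver cells bearing transient GAL4-UAS reporter units, chemical treatment 24 h, reporter transcripts quantified by RT-PCR plus capillary electrophoresis. DMSO defines baseline.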

For test [17], the target named is Glucocorticoid receptor (Homo sapiens) (UniProt P04150). The experiment in a line: ATG_GR_TRANS: Attagene TRANS-FACTORIAL HepG2 Assay for human Glucocorticoid Receptor (GR) (AID 2282978; active = hit-call score of the fitted dose curve at least 0.9, where 1 is the maximum;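 also: activators score as hits since higher reporter transcript over DMSO is fitted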). As to conditions: HepG2 Attagene TRANS GR reporter, mRNA transcription. An outline of the steps: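 Transiently transfected HepG2 cells express chimeric NR-GAL4 proteins acting on GAL4-UAS reporter units. Compounds are applied for 24 h. mRNA induction over DMSO is measured by capillary electrophoresis.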
Chain of Glucocorticoid receptor (Homo sapiens) (P04150 whole entry, looked up, the tested form may be a part): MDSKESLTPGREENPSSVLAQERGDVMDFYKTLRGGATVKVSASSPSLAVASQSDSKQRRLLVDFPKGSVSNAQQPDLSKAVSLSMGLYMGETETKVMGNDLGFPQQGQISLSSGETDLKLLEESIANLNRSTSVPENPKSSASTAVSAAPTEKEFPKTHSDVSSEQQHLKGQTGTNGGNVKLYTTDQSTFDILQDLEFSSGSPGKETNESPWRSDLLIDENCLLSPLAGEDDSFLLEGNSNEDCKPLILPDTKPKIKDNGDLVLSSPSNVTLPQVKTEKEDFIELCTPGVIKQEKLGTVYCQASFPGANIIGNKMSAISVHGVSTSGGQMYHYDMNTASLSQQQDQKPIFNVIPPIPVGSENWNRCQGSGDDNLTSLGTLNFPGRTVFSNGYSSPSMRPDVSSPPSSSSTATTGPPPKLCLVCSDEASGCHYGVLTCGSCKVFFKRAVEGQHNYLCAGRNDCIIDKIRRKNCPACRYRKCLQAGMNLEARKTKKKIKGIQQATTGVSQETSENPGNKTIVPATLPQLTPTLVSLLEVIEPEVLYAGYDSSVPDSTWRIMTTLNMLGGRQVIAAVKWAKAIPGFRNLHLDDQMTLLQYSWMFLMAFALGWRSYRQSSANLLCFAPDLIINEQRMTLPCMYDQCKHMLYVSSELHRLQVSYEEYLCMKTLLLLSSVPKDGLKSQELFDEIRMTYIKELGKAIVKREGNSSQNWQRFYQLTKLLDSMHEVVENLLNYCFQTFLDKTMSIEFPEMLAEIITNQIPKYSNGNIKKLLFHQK

For test [18], the target named is Steroid hormone receptor ERR1 (Homo sapiens) (UniProt P11474). As to the kind of experiment: ATG_ERRa_TRANS: Attagene TRANS-FACTORIAL HepG2 Assay for human Estrogen-Related Receptor alpha (ERRa) (AID 2282971; active = hit-call score of the fitted dose curve at least 0.9, where 1 is the maximum). As to conditions: HepG2 Attagene TRANS reporter, ERRa transactivation. In short, it runs like this: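 Transfected HepG2, 24 h dosing, ERRa-Gal4 chimera driving GAL4-UAS reporter. Readout: reporter mRNA via RT-PCR plus capillary electrophoresis (fluorescence). Positive direction vs DMSO control.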
Chain of Steroid hormone receptor ERR1 (Homo sapiens) (P11474 whole entry, looked up, the tested form may be a part): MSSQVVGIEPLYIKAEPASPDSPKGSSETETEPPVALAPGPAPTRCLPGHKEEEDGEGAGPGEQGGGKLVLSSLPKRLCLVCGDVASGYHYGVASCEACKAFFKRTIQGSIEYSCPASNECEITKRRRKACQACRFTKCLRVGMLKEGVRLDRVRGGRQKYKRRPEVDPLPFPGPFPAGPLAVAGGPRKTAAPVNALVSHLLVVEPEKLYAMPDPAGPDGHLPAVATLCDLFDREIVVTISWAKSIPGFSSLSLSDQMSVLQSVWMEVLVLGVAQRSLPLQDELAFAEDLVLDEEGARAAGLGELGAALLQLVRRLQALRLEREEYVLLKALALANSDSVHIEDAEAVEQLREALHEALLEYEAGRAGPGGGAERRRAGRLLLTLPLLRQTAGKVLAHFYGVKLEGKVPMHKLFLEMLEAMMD

Records with an inconclusive call do not appear. Active and inactive are the calls of the source. The calls were made as follows, unless noted: active = hit-call score of the fitted dose curve at least 0.9, where 1 is the maximum; inactive = score below 0.9.

Chain of Oxysterols receptor LXR-alpha (Homo sapiens) (Q13133 whole entry, looked up, the tested form may be a part): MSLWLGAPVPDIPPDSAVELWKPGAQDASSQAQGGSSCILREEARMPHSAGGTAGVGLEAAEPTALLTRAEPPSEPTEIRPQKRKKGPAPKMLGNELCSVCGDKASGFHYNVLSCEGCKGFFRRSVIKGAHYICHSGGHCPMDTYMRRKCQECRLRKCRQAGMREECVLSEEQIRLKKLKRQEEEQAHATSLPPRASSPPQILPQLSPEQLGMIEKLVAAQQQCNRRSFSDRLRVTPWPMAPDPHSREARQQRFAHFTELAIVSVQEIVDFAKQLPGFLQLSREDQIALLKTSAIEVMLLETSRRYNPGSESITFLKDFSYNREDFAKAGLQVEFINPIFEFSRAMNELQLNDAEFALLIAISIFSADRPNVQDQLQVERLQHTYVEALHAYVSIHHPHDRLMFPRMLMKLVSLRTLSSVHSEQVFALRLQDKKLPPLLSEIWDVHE
Chain of X-box-binding protein 1 (Homo sapiens) (P17861 whole entry, looked up): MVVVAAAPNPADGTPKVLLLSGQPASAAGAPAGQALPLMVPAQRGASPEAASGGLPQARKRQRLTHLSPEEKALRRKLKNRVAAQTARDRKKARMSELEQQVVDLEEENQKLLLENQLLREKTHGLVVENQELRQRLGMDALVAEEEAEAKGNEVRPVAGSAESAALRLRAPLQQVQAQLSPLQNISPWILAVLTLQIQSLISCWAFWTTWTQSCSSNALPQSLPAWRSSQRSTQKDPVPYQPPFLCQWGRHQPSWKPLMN
Chain of Oxysterols receptor LXR-beta (Homo sapiens) (P55055 whole entry, looked up, the tested form may be a part): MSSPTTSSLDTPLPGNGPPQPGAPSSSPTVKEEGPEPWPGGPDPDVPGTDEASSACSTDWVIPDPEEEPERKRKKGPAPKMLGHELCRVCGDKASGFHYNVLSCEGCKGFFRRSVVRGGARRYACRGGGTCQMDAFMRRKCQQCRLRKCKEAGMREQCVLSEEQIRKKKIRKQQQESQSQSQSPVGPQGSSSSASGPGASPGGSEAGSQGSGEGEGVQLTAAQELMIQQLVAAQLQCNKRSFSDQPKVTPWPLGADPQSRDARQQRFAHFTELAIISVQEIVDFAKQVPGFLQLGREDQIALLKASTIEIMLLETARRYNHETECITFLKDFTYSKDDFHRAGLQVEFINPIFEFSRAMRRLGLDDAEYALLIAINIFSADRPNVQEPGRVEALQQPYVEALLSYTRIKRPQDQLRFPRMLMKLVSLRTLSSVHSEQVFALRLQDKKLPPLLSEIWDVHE
Chain of Nuclear receptor subfamily 1 group I member 3 (Homo sapiens) (Q14994 whole entry, looked up, the tested form may be a part): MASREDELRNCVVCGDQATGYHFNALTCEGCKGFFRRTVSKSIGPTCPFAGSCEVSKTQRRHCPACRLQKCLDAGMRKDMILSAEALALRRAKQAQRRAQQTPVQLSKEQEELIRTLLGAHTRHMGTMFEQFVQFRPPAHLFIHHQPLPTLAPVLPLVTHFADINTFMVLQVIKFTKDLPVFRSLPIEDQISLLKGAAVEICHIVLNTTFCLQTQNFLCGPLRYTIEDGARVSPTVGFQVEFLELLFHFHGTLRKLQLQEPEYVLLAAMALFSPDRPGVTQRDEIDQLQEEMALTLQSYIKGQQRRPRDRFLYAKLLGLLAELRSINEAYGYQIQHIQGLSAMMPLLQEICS
Chain of Transcription factor Sp1 (Homo sapiens) (P08047 whole entry, looked up): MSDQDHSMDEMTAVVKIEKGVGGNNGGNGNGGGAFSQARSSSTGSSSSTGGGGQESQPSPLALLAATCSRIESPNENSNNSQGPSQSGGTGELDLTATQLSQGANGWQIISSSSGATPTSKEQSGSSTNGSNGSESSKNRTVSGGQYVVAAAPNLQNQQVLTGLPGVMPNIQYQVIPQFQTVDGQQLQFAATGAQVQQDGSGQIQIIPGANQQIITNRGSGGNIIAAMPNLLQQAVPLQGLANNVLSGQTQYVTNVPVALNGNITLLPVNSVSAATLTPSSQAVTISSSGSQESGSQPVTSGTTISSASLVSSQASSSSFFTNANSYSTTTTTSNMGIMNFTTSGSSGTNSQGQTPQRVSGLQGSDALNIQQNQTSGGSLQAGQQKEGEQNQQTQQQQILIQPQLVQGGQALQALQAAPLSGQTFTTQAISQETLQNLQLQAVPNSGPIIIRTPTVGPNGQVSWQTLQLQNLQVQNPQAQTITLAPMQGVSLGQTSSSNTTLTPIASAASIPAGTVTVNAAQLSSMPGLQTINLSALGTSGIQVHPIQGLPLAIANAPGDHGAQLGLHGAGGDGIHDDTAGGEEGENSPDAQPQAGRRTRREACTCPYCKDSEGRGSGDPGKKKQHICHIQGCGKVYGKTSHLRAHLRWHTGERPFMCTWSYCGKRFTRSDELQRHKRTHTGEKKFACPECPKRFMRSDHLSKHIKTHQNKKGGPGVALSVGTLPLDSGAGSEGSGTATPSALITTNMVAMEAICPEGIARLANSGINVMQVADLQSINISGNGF
Chain of Androgen receptor (Homo sapiens) (P10275 whole entry, looked up, the tested form may be a part): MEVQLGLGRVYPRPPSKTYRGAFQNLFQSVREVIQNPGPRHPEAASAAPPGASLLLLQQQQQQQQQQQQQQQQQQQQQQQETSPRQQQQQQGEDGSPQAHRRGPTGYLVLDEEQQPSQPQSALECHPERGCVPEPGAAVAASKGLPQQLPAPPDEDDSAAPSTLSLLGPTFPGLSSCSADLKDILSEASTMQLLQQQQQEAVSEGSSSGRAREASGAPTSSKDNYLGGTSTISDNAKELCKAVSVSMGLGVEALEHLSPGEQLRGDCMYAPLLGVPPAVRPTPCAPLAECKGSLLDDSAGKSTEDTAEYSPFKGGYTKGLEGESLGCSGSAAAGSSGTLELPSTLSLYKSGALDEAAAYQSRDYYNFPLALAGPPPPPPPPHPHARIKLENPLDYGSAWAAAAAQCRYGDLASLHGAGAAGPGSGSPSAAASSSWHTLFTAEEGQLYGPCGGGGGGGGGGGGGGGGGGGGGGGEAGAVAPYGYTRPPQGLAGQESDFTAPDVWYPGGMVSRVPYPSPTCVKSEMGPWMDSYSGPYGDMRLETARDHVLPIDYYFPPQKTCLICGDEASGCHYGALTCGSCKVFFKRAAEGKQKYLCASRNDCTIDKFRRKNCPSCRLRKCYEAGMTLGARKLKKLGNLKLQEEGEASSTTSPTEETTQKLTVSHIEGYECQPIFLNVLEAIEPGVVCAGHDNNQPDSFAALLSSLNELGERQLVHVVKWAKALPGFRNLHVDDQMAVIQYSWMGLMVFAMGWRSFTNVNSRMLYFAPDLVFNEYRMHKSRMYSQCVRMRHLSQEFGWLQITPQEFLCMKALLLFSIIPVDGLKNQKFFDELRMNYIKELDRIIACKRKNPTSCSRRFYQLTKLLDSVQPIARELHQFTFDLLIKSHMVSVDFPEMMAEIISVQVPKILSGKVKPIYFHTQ

On to `CCOP(OCC)OCC`, for which the call in [1], in [2], in test [3], in test [4], in test [5] and in [6] was inactive. In addition, the molecule was called inactive in [7], in test [8], in test [9], in test [10], in test [11] and in test [12].
`CCOP(=S)(OCC)Oc1nc(Cl)c(Cl)cc1Cl`: the result in test [1], in [4], in test [5], in test [6], in test [7] and in test [8] was inactive. Moreover, the call in [15], in test [16] and in test [17] was inactive. Also, the AC50 was 65.3 µM (active) in [2]; 68.1 µM (active) in test [3]; 5.83 µM (active) in test [13]; 26.9 µM (active) in test [14]; 100 µM (active) in test [9].
As to `CCC(C)(C)c1ccc(O)c(C(C)(C)CC)c1`, the result in [1], in [2], in test [3], in test [4], in [5] and in test [6] was inactive. The molecule was classed as inactive in test [7], in test [18], in test [9], in test [16] and in test [17]. The AC50 was 15.9 µM (active) in [13], 33.4 µM (active) in [8], 9.67 µM (active) in test [11] and 23.6 µM (active) in [12].
Consider `O=[N+]([O-])c1c(Cl)c(Cl)cc(Cl)c1Cl`, for which the molecule was called inactive in test [1], in test [2], in [3], in test [4], in [5] and in [6]. The outcome in test [7], in test [13], in [14], in [9] and in test [16] was inactive.
For `CN(C)P(=O)(N(C)C)N(C)C`, the molecule was called inactive in test [1], in test [2], in test [3], in test [5], in test [6] and in test [7]. Besides, the molecule was called inactive in test [13], in [14], in test [18], in test [9], in [16] and in test [10]. Further, the molecule was called inactive in test [11] and in test [12].
Consider `ClCC(Cl)CCl`, for which the molecule was classed as inactive in test [1], in [2], in test [3], in test [4], in test [5] and in [6]. Also, the result in [7], in test [13], in test [9], in [16], in test [10] and in test [17] was inactive. Besides, the outcome in [11] was inactive.
With `COc1cc2c(cc1OC)[C@@]13CCN4CC5=CCO[C@H]6CC(=O)N2[C@H]1[C@H]6[C@H]5C[C@H]43`, the molecule was called inactive in test [1], in test [2], in test [3], in [4], in test [5] and in test [6]. In addition, the result in [7], in test [13], in [9] and in test [16] was inactive.
Regarding `Cc1cc(Cl)ccc1O[C@H](C)C(=O)O`, the result in test [1], in test [2], in [3], in [4], in test [5] and in test [6] was inactive. Also, the molecule was called inactive in test [7] and in [9].
Regarding `CCOC(=O)Nc1cccc(OC(=O)Nc2ccccc2)c1`, the call in test [1], in test [2], in test [3], in [5], in [6] and in test [7] was inactive. For the same molecule, the molecule was called inactive in test [13], in test [8], in test [9], in test [16], in [10] and in test [11]. In addition, the outcome in [12] was inactive.
